High-throughput results deposited in PubChem BioAssay by Broad Institute.
Hits are enriched below; roughly 2.4% of the tested compounds scored in any of these assays.
GSIS activator: GLuc luminescence reporter in INS-1E cells, primary screen for activators of glucose-dependent secretion of insulin; AID 743287; activation, % at 16.6 µM; INS-1E GLuc reporter insulin secretion, 2-3 h; 0.61% of 370,000 active;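 active = lowest replicate activation of at least 40%, so every replicate reaches that level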;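 note: 0% = median of neutral control wells and 100% = median of IBMX positive control wells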
Dyrk1A ADPGlo: inhibitors of rat Dyrk1A kinase; Q63470; ADP-Glo luminescence, NFATc1 peptide; inhibition, % at 12.5 µM; 0.43% of 310,000 active;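 note: plate controls were vehicle with enzyme for no effect and no enzyme for full effect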
MITF act: activators of MITF-driven TRPM1 promoter activity in SK-MEL-5 cells; activation, % at 12.5 µM; SK-MEL-5 TRPM1-promoter luciferase, 24 h; % of positive control, neutral wells = 0; 0.75% of 300,000 active;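 active = mean activation of at least 80% with every replicate also reaching 80%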;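 note: 0% = neutral control wells and 100% = parthenolide positive control wells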
NSD2 HMT inh: inhibitors of human histone methyltransferase NSD2 | O96028 | NSD2 peptide methylation, AlphaScreen, 120 min | inhibition, % at 12.5 µM | 0.54% of 310,000 active | AID 743445
Wnt bcat act: Wnt/beta-catenin pathway activation; 1.2% of 300,000 active; activation, % at 9.35 µM; Wnt/beta-catenin reporter cell assay, activator, plate reader; in the data active = activation above about 30%, passing the limit was not always enough;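 note: 0% = neutral control wells and 100% = positive control wells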
miR-122 sensor: blocks miR-122 activity in Huh7 sensor cells; activation (reporter increase), % at 12.5 µM; AID 602342; 0.3% of 340,000 active; Huh7 miR-122 Renilla luciferase sensor, 48 h; neutral wells = 0, positive control = 100;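 active = mean replicate activation score at least 90 and every replicate individually at or above 90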;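 note: higher luciferase means less miR-122 activity so hits act as miR-122 inhibitors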
Alpha artifact: interferes with AlphaScreen signal, flagging NSD2 false positives; shares compounds with NSD2 HMT inh; AlphaScreen artifact counterscreen, preloaded methylated H4 peptide; AC35, µM (series often up to 10 µM), for inactives: at the top dose activity change, negative = signal loss; 9.4% of 1,500 active; AID 1053174; call rule not given here
Numbers without * were called inactive; [ ] = another dose, or the depositor's remark. Cut-off read from the data, not from the text of the source, unless noted: active = inhibition above about 50%; inactive = the rest.

`CCCCc1c(-c2ccccc2OC)ncn1Cc1ccccc1F` gave NSD2 HMT inh 31 and Wnt bcat act -2.
For Cc1cccc2c(N=NC(=O)c3ccc(NS(=O)(=O)c4cccs4)cc3)c(O)[nH]c12 the results were GSIS activator 4, Dyrk1A ADPGlo -3, MITF act 34, NSD2 HMT inh 64*, Wnt bcat act 18, miR-122 sensor -10 and Alpha artifact -8%.
CC(C)CN(C(=O)COC(=O)c1ccc([N+](=O)[O-])s1)c1c(N)n(Cc2ccccc2)c(=O)[nH]c1=O was read as GSIS activator -14, Dyrk1A ADPGlo 17, MITF act -61, NSD2 HMT inh 65*, Wnt bcat act 2, miR-122 sensor -3 and Alpha artifact -1%.
Screening Cc1cccc(COc2coc(CN3CCN(C(=O)c4ccco4)CC3)cc2=O)c1 returned GSIS activator 30, Dyrk1A ADPGlo -3, MITF act 10, NSD2 HMT inh 1 and Wnt bcat act -5.
Screening Cc1cc(NC(=O)COC(=O)c2ccccc2Cl)no1 returned GSIS activator 3, MITF act 25, NSD2 HMT inh -3, Wnt bcat act 3 and miR-122 sensor 2.
COc1ccc2c3c([nH]c2c1)[C@@H](CO)N(C(=O)CC1CC1)CC31CN(Cc2ccncc2)C1 was read as GSIS activator 3.
Screening CC1CCCC(C)N1C(=O)COC(=O)c1ccc([N+](=O)[O-])o1 (centres undefined) returned Dyrk1A ADPGlo -3, MITF act -12, NSD2 HMT inh 69*, Wnt bcat act 2 and Alpha artifact -5%.
O=[N+]([O-])c1ccc(-c2nc3ccc([N+](=O)[O-])cc3[nH]2)cc1 was read as Dyrk1A ADPGlo 29, MITF act 7, NSD2 HMT inh 2 and miR-122 sensor -5.
`C[C@@H]1CN([C@H](C)CO)C(=O)c2cc(NC(=O)Cc3ccccc3)ccc2O[C@@H](C)CCCCO[C@@H]1CN(C)C` gave GSIS activator 20 and miR-122 sensor 3[16.7 µM].
For O=C(C1CCC1)N1CC2(C1)[C@@H](c1ccccc1)[C@H](CO)N2C(=O)CC1CC1 the results were GSIS activator 8.
`Nc1nc(O)c(Sc2ccccc2[N+](=O)[O-])c(=O)[nH]1` gave GSIS activator 5, Dyrk1A ADPGlo -4, MITF act -15, NSD2 HMT inh 54*, Wnt bcat act -2, miR-122 sensor -1 and Alpha artifact -6%.
`Cc1ccc(S(=O)(=O)Nc2ccc3c(c2)C(=O)N([C@@H](C)CO)C[C@@H](C)[C@H](CN(C)S(=O)(=O)c2cn(C)cn2)OCCCC[C@@H](C)O3)cc1` gave GSIS activator 11 and miR-122 sensor 4[16.7 µM].
Screening CCN1CCCC1CNC(=O)c1ccc2c(c1)N(Cc1cccc(Cl)c1)C(=O)c1ccccc1S2(=O)=O (centres undefined) returned GSIS activator -20, Dyrk1A ADPGlo -2, MITF act -60, NSD2 HMT inh 58*, Wnt bcat act -2, miR-122 sensor 3 and Alpha artifact -5%.
For O=c1[nH]n2c(=O)c3c([nH]c2c1N=Nc1cccc(C(F)(F)F)c1)CCCC3 the results were Dyrk1A ADPGlo 6, NSD2 HMT inh 125*, miR-122 sensor 10 and Alpha artifact -8%.
Cc1ccc(/C=C/C(=O)O)cc1S(=O)(=O)NCCO was read as GSIS activator 37, Dyrk1A ADPGlo -9, MITF act -3, NSD2 HMT inh 0 and miR-122 sensor -3.
COc1ccccc1CN1C[C@H](C)[C@H](OC)CN(C)C(=O)c2ccc(NC(C)=O)cc2OC[C@H]1C was read as GSIS activator -6 and miR-122 sensor 9[16.7 µM].
`COc1cc2[nH]c(-c3cccc(F)c3)cc(=O)c2cc1OC` gave GSIS activator 7, Dyrk1A ADPGlo 4, MITF act -10 and Wnt bcat act 1.
For C[C@H](CO)N1C[C@H](C)[C@H](CN(C)C(=O)CN(C)C)Oc2ncc(C#Cc3ccccc3)cc2C1=O the results were GSIS activator 16 and miR-122 sensor -4[16.7 µM].
